Records with an inconclusive call do not appear. The source made the active and inactive calls. Unless noted, the call rests on the fitted dose curve; in most records, active means well fitted curve in the direction sought with a large enough effect in the repeat runs; inconclusive means weak or mixed curves; inactive means no such curve, though single readings can be large; an effect the other way counts as inactive or inconclusive.
Experiments:
[1] = biological target: Luciferin 4-monooxygenase (Photinus pyralis) (UniProt P08659); assay: qHTS assay to identify small molecule inhibitors of firefly luciferase (AID 1224835); further: nearly all actives have a fitted effect of over 25% in size; further: potency means the concentration at half of the fitted maximal effect
Luciferin 4-monooxygenase (Photinus pyralis), sequence (P08659 whole entry, looked up): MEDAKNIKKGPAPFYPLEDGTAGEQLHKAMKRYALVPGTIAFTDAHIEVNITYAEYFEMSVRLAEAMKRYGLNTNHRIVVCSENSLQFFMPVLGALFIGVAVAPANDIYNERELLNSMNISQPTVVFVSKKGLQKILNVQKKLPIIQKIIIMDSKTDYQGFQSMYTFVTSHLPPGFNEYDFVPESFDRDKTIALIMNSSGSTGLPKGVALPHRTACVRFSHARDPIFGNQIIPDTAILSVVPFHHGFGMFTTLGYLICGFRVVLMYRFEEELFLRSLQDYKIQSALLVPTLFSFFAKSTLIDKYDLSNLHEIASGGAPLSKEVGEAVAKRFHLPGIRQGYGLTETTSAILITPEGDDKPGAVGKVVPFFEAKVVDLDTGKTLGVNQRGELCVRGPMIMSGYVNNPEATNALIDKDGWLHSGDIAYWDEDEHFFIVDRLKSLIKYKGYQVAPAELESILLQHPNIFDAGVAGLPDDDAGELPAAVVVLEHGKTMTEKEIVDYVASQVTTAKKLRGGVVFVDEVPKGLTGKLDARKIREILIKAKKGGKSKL
In short: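 Quantitative HTS format; KM concentrations of both substrates. Purified P. pyralis FLuc activity quantified from luminescence images.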

[2] = qHTS assay to identify small molecule agonists of the constitutive androstane receptor (CAR) signaling pathway - cell viability counter screen (AID 1224836); further: nearly all actives have a fitted effect of over 45% in size
In short: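 Fluorescence from CellTiter-Fluor indicates live cells after 23 h exposure. The human hepatoma line expresses hCAR and a CYP2B6-2.2kb reporter. Incubation medium contains 0.75 uM PK11195 (final).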

[3] = qHTS assay to identify small molecule antagonists of the constitutive androstane receptor (CAR) signaling pathway - cell viability counter screen (AID 1224837); further: nearly all actives have a fitted effect of over 45% in size
In short: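 Multiplexed cytotoxicity read-out for the CAR antagonist screen: double-stable HepG2-CYP2B6-hCAR cells co-treated with 50 nM CITCO (final) and compound over 15 concentrations, incubated 23 hr, then assessed by CellTiter-Fluor fluorescence.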

[4] = biological target: Nuclear receptor subfamily 1 group I member 3 (Homo sapiens) (UniProt Q14994); assay: qHTS assay to identify small molecule antagonists of the constitutive androstane receptor (CAR) signaling pathway (AID 1224838); further: nearly all actives have a fitted effect of over 40% in size
Nuclear receptor subfamily 1 group I member 3 (Homo sapiens), sequence (Q14994 whole entry, looked up): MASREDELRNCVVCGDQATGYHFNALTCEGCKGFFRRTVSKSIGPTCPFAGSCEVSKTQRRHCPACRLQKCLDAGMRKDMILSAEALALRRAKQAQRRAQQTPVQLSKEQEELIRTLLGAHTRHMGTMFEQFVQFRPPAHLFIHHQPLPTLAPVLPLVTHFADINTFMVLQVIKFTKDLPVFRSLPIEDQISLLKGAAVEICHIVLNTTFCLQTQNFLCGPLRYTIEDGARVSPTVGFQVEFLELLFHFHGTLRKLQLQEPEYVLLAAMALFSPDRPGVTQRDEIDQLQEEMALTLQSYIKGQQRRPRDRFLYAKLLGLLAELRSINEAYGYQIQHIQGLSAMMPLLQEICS
In short: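 Compounds were titrated across 15 concentrations onto HepG2 cells double-stably expressing hCAR and a CYP2B6-2.2kb reporter, together with 50 nM CITCO (final). After 24 h at 37 C, luciferase activity was measured by luminescence.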

[5] = biological target: Nuclear receptor subfamily 1 group I member 3 (Homo sapiens) (UniProt Q14994); assay: qHTS assay to identify small molecule agonists of the constitutive androstane receptor (CAR) signaling pathway (AID 1224839); further: nearly all actives have a fitted effect of over 15% in size; further: potency means the concentration at half of the fitted maximal effect;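 on activation: HepG2 cells stably carrying human CAR and a CYP2B6 luciferase reporter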
In short: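 Stable hCAR/CYP2B6-2.2kb HepG2 line in DMEM with 10% FBS; compounds (15 concentrations) and 0.75 uM PK11195 final, 24 h at 37 C/5% CO2, then ONE-Glo luminescence after 30 min.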

[6] = qHTS assay to identify small molecule antagonists of the estrogen related receptor signaling pathway with the pleiotropic PPARgamma coactivator (PGC) from Tox21 10K library - cell viability counter screen (AID 1224840; active means well fitted cell-killing curve with a large enough effect in the repeat runs, not every such curve was filed as active; further: nearly all actives have a fitted effect of over 40% in size)
In short: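 Step one, plate 2,000 PGC/ERR cells per well; step two, incubate 6 h at 37 C/5% CO2; step three, pin-transfer compounds; step four, incubate 17.5 h; step five, add CellTiter-Fluor and read fluorescence after 30 min.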

[7] = qHTS assay to identify small molecule antagonists of the estrogen related receptor signaling pathway with the pleiotropic PPARgamma coactivator (PGC) from Tox21 10K library (AID 1224841; call rule not given here; further: actives are mostly falling curves and most rising ones were filed inactive; nearly all actives have a fitted effect of over 50% in size)
In short: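 Antagonism in this quantitative HTS is taken from loss of luciferase signal in PGC/ERR cells. Cells (2,000/well) are treated with compounds in DMSO after a 6 h settling period and read by One-Glo luminescence after 18 h.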

[8] = biological target: Thyrotropin receptor (Homo sapiens) (UniProt P16473); assay: qHTS assay to identify small molecule agonists of the thyroid stimulating hormone receptor (TSHR) signaling pathway (AID 1224843; calls by dose curve; further: nearly all actives have a fitted effect of over 45% in size)
Thyrotropin receptor (Homo sapiens), sequence (P16473 whole entry, looked up): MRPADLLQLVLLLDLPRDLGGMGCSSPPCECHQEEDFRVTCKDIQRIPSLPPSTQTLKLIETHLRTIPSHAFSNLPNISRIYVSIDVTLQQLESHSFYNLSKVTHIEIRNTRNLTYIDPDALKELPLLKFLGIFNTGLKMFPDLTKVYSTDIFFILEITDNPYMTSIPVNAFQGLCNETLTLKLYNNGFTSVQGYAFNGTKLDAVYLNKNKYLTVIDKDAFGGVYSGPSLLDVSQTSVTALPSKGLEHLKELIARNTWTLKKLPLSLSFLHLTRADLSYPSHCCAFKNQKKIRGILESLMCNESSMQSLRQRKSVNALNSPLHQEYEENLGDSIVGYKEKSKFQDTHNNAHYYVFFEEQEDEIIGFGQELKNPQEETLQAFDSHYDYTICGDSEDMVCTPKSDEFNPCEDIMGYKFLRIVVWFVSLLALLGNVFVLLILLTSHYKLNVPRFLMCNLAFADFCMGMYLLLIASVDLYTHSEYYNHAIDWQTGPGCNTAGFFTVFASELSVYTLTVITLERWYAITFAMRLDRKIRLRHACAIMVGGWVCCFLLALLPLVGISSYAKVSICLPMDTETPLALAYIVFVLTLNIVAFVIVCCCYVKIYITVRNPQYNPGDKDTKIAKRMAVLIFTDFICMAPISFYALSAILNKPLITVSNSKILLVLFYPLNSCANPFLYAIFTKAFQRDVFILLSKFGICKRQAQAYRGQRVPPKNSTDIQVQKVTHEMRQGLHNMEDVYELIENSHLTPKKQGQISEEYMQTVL
In short: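 TSHR-expressing HEK293 cells (800 per well) were exposed to compounds for 30 min at room temperature. cAMP was then detected by HTRF competition with cAMP-d2 and anti-cAMP cryptate, read after 1 h at room temperature. Fifteen concentrations, triplicate.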

[9] = qHTS assay to identify small molecule agonists of the hypoxia (HIF-1) signaling pathway (AID 1224846; active means well fitted activation curve with a large enough effect in the signal ratio in the repeat runs, not every such curve was filed as active; the % refers to the signal ratio)
In short: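 Steps: seed ME-180 HRE-bla cells (2,000/well, 0.5% dialyzed FBS); incubate 5 hrs at 37C; pin-transfer compounds or DMSO; incubate 17 hrs; add LiveBLAzer B/G substrate CCF4-AM; measure reporter activation by FRET.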

[10] = qHTS assay to identify small molecule antagonists of the estrogen related receptor (ERR) signaling pathway from Tox21 library (AID 1224848); further: nearly all actives have a fitted effect of over 50% in size
In short: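 Cells: ERR line, 2,000/well; 6 h preincubation 37 C/5% CO2. Cpd in DMSO via pin tool; 18 h, 37 C. ONE-Glo, 30 min RT, luminescence.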

[11] = qHTS RealTime-Glo MT Cell Viability Assay in HepG2 cells - 24 hour (AID 1224867); further: nearly all actives have a fitted effect of over 50% in size
In short: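 HepG2 suspension premixed with RealTime-Glo reagents is plated at 600 cells per well and left 5 h at 37 C/5% CO2. Compounds in DMSO then go in, and bioluminescence reflecting viable cell number is recorded over 40 h.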

[12] = A CellTox Green Cytotoxicity Assay to monitor cytotoxicity in HEK293 cells - 0 hour (AID 1224869); further: nearly all actives have a fitted effect of over 50% in size; further: potency means the concentration at half of the fitted maximal effect
In short: (§1)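 Cytotoxicity was tracked continuously in HEK293 cells by a DNA-binding dye excluded from viable cells. Compounds were transferred in DMSO 5 h after seeding; fluorescence was recorded at intervals up to 40 h.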

[13] = A CellTox Green Cytotoxicity Assay to monitor cytotoxicity in HEK293 cells - 40 hour (AID 1224871); further: nearly all actives have a fitted effect of over 45% in size; further: potency means the concentration at half of the fitted maximal effect
In short: as §1

[14] = qHTS assay to identify small molecule agonists of the estrogen related receptor signaling pathway with the pleiotropic PPARgamma coactivator (PGC) from Tox21 10K library (AID 1224842); further: nearly all actives have a fitted effect of over 15% in size; further: potency means the concentration at half of the fitted maximal effect
In short: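 PGC/ERR reporter cells (NTP line) were seeded 2,000 per well, rested 6 h at 37 C/5% CO2, then pin-dosed with compounds in DMSO for 18 h at 37 C; luciferase read by One-Glo luminescence after 30 min at room temperature.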

[15] = qHTS assay to identify small molecule agonists of H2AX (AID 1224845; active means well fitted activation curve with a large enough effect in the signal ratio in the repeat runs, not every such curve was filed as active; the % refers to the signal ratio; further: potency means the concentration at half of the fitted maximal effect)
In short: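 Wild-type CHO-K1 cells plated overnight, then exposed 3 hr at 37C to compounds at 15 concentrations (0.76% DMSO). Lysed, then HTRF anti-pH2AX(S139)-cryptate/anti-H2AX-d2 detection after 24 hr at room temperature; emissions 665 and 620 nm.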

[16] = qHTS assay to identify small molecule agonists of H2AX - cell viability counter screen (AID 1224847; calls by dose curve; further: top concentration of the series differs between compounds; nearly all actives have a fitted effect of over 30% in size)
In short: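 Viability of CHO-K1 (wild type) cells after 3 hr compound exposure was measured by CellTiter-Glo luminescence.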

[17] = qHTS assay to identify small molecule agonists of the estrogen related receptor (ERR) signaling pathway from Tox21 library (AID 1224849; calls by dose curve; further: nearly all actives have a fitted effect of over 15% in size); conditions: ERR reporter cell line, ONE-Glo luciferase, 18 h; at 92.4 µM (top of the series) unless noted
In short: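 Agonist signal is luciferase luminescence from an ERR reporter cell line treated 18 h at 37 C with DMSO-dissolved compounds, read 30 min after ONE-Glo addition at room temperature.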

[18] = qHTS RealTime-Glo MT Cell Viability Assay in HEK293 cells - 32 hour (AID 1224868); further: nearly all actives have a fitted effect of over 50% in size; further: potency means the concentration at half of the fitted maximal effect
In short: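 Reads taken at 0, 8, 16, 24, 32 and 40 h from the same wells. HEK293 cells (600/well) carried RealTime-Glo reagents from seeding, with compound added after a 5 h settle at 37 C.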

[19] = qHTS RealTime-Glo MT Cell Viability Assay in HepG2 cells - 40 hour (AID 1224870); further: nearly all actives have a fitted effect of over 50% in size
In short: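 HepG2 cells mixed with RealTime-Glo MT reagents (NanoLuc plus cell-permeant prosubstrate) were seeded at 600 cells/well, incubated 5 h at 37 C/5% CO2, then pinned with compounds in DMSO; nonlytic luminescence tracked viability during 40 h treatment.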

[20] = qHTS assay to identify small molecule agonists of the hypoxia (HIF-1) signaling pathway - cell viability counter screen (AID 1224844; calls by dose curve; further: nearly all actives have a fitted effect of over 50% in size; further: potency means the concentration at half of the fitted maximal effect)
In short: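 Tox21 10K compounds were added to HRE-bla ME-180 cells (0.5% dialyzed FBS) and incubated 17 hrs at 37C; ATP-based CellTiter-Glo luminescence then reported cell viability in the same wells.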
On the % scale 0 is the no-effect control and ±100 the full control effect.

COc1cc2c(cc1N)oc1ccccc12
inactive: Potency [2] | Potency [3] | Potency [4] | Potency [6] | Potency [7] | Potency [8] | outcome [9] | Potency [10] | Potency [11] | Potency [12] | Potency [13]
active: Potency [1] 36.3 µM | Potency [5] 31.3 µM

Cc1ccc(C)c(N)c1
inactive: Potency [1] | Potency [2] | Potency [3] | Potency [4] | Potency [5] | Potency [6] | Potency [7] | Potency [14] | Potency [8] | Potency [15] | outcome [9] | Potency [16] | Potency [10] | activity change, positive = activation [17] 2.8% | Potency [11] | Potency [18] | Potency [12] | Potency [19] | Potency [13]

CC(C)c1ccccc1
inactive: Potency [1] | Potency [2] | Potency [3] | Potency [4] | Potency [5] | Potency [6] | Potency [8] | Potency [20] | Potency [15] | outcome [9] | Potency [16] | Potency [11] | Potency [18] | Potency [12] | Potency [19]

CC(C)(CO)[C@@H](O)C(=O)NCCC(=O)O
inactive: Potency [1] | Potency [2] | Potency [3] | Potency [4] | Potency [5] | Potency [6] | Potency [7] | Potency [14] | Potency [8] | Potency [20] | Potency [15] | Potency [10] | activity change, positive = activation [17] 7.16% | Potency [11] | Potency [18] | Potency [12] | Potency [19] | Potency [13]

COc1ccc2nc(NC(=O)Nc3ccccc3)sc2c1
inactive: Potency [2] | Potency [3] | Potency [4] | Potency [6] | Potency [8] | Potency [15] | outcome [9] | Potency [16] | Potency [11] | Potency [12] | Potency [19]
active: Potency [1] 0.389 µM | Potency [5] 10.6 µM | Potency [20] 19 µM | Potency [18] 5.35 µM | Potency [13] 26.8 µM

CC(=O)OC(C)OC(C)=O
inactive: Potency [1] | Potency [2] | Potency [3] | Potency [4] | Potency [5] | Potency [6] | Potency [8] | Potency [20] | Potency [15] | outcome [9] | Potency [16] | Potency [11] | Potency [18] | Potency [12] | Potency [19] | Potency [13]

CCOc1ccc(NC(N)=O)cc1
inactive: Potency [1] | Potency [2] | Potency [3] | Potency [4] | Potency [5] | Potency [6] | Potency [7] | Potency [14] | Potency [8] | Potency [20] | Potency [15] | outcome [9] | Potency [10] | activity change, positive = activation [17] 1.88% | Potency [11] | Potency [18] | Potency [12] | Potency [19] | Potency [13]

CCOC(=O)c1cc(=O)c2c(OCC(COc3cccc4oc(C(=O)OCC)cc(=O)c34)OC(=O)[C@@H](N)CCCCN)cccc2o1
inactive: Potency [1] | Potency [2] | Potency [3] | Potency [4] | Potency [5] | Potency [6] | Potency [7] | Potency [14] | Potency [8] | Potency [15] | outcome [9] | Potency [16] | Potency [10] | activity change, positive = activation [17] 8.23% [at 42.5 µM] | Potency [11] | Potency [18] | Potency [12] | Potency [19] | Potency [13]

CNCCC(Oc1ccccc1OC)c1ccccc1 (centres undefined)
inactive: Potency [1] | Potency [2] | Potency [3] | Potency [4] | Potency [5] | Potency [6] | Potency [14] | Potency [8] | Potency [20] | Potency [16] | Potency [10] | activity change, positive = activation [17] -5.63% [at 42.5 µM] | Potency [11] | Potency [18] | Potency [12] | Potency [19] | Potency [13]

COC(=O)c1ccc(OC)cc1
inactive: Potency [1] | Potency [2] | Potency [3] | Potency [4] | Potency [5] | Potency [6] | Potency [7] | Potency [14] | Potency [8] | Potency [20] | Potency [15] | outcome [9] | Potency [16] | Potency [10] | activity change, positive = activation [17] 5.85% | Potency [11] | Potency [18] | Potency [12] | Potency [19] | Potency [13]

Cc1ccc(C=O)s1
inactive: Potency [1] | Potency [2] | Potency [3] | Potency [4] | Potency [5] | Potency [6] | Potency [7] | Potency [14] | Potency [20] | outcome [9] | Potency [16] | Potency [10] | activity change, positive = activation [17] 3.35% | Potency [11] | Potency [18]
active: Potency [12] 24.5 µM | Potency [13] 43.6 µM

OCc1ccccc1O
inactive: Potency [1] | Potency [2] | Potency [3] | Potency [4] | Potency [5] | Potency [6] | Potency [8] | Potency [20] | Potency [15] | outcome [9] | Potency [16] | Potency [11] | Potency [18] | Potency [12] | Potency [19] | Potency [13]

CC(C)CCCCCCc1ccc(OCCOCCO)cc1
inactive: Potency [1] | Potency [2] | Potency [3] | Potency [4] | Potency [5] | Potency [6] | Potency [7] | Potency [14] | Potency [8] | Potency [20] | Potency [15] | outcome [9] | Potency [16] | Potency [10] | activity change, positive = activation [17] -10.7% | Potency [11] | Potency [18] | Potency [12] | Potency [19] | Potency [13]

CCCCCCOc1ccc(N)cc1
inactive: Potency [2] | Potency [3] | Potency [4] | Potency [6] | Potency [7] | Potency [20] | outcome [9] | Potency [10] | activity change, positive = activation [17] 2.67% | Potency [11] | Potency [12]
active: Potency [1] 31.7 µM | Potency [5] 27.3 µM | Potency [14] 12.2 µM | Potency [15] 56.6 µM | Potency [13] 43.6 µM

CC(C)OC(C)C
inactive: Potency [1] | Potency [2] | Potency [3] | Potency [4] | Potency [5] | Potency [6] | Potency [7] | Potency [14] | Potency [8] | Potency [20] | outcome [9] | Potency [16] | Potency [10] | activity change, positive = activation [17] -8.47% | Potency [11] | Potency [18] | Potency [12] | Potency [13]
